Source: PubChem
Many of the other results were omitted from the sample, so hits are more common in it than they were.
Dicer processing: blocks human Dicer maturation of pre-miR-21; hit rate 6% among 47,000; z-score at 25 µM; Q9UPY3; AID 1347074; cat-ELCCA pre-miR-21 Dicer processing, chemiluminescence; stronger effect = higher value; in the data active means z-score above about 3, passing the limit was not always enough;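 further: plate controls were vehicle for no effect and no enzyme for full effect; higher signal means more uncleaved substrate so more Dicer inhibition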
Target sequence (Q9UPY3 whole entry, looked up): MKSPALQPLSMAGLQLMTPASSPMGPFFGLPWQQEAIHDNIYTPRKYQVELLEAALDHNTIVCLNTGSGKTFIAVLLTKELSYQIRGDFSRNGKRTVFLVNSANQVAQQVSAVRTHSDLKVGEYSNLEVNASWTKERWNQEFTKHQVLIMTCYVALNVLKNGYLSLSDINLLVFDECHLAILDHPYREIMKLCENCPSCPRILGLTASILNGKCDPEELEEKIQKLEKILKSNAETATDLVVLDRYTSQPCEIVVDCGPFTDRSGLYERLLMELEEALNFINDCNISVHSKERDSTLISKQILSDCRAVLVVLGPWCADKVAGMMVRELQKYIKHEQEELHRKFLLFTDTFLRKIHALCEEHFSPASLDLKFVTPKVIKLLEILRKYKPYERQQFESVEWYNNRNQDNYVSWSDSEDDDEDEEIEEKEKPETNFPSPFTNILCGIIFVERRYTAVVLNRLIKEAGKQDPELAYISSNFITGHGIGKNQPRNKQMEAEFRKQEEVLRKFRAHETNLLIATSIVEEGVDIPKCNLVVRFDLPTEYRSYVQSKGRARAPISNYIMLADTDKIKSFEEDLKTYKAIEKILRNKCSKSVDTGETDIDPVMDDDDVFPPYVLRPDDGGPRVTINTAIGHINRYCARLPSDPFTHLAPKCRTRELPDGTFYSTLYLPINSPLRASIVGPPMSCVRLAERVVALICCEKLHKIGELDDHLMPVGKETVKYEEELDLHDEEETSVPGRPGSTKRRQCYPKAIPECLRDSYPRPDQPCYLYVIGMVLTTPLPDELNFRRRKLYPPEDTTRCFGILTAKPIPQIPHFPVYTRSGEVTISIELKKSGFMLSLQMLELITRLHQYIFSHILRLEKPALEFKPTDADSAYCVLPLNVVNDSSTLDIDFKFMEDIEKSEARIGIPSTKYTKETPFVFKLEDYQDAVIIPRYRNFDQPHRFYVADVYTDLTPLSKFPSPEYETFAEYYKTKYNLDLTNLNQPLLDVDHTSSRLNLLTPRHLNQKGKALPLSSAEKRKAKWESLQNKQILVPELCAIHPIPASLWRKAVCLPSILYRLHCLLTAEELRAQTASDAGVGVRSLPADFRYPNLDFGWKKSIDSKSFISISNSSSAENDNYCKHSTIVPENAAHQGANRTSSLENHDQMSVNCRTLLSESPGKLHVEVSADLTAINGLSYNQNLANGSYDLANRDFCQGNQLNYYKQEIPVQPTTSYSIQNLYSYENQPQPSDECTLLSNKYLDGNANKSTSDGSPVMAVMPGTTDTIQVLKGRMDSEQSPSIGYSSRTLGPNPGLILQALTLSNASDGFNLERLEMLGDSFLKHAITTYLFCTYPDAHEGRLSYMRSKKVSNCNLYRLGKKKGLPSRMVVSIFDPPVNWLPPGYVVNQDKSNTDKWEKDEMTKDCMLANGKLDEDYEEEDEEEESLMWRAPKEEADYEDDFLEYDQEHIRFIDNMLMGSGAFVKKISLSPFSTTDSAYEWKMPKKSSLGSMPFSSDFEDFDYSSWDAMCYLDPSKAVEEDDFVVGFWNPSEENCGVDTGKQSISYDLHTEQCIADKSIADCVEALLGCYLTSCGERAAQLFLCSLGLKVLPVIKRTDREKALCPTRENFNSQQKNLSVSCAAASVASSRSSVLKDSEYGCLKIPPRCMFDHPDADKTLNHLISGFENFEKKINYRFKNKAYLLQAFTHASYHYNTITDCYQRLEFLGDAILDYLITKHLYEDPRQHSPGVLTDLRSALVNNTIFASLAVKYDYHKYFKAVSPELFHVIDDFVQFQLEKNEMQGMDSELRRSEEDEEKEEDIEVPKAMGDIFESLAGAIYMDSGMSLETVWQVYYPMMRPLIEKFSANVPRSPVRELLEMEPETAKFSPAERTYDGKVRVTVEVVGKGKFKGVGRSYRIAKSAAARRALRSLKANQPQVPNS
* = called active by the depositor.

SMILES	Dicer processing
CC(=O)NC(Nc1cccc(F)c1)(C(F)(F)F)C(F)(F)F	-0.69
Cc1nn(-c2cc(C(F)(F)F)ccc2Cl)c(=O)c2noc(C)c12	-0.35
O=C(Oc1ccc(OC(=O)c2ccco2)c(Cl)c1)c1ccco1	7.37*
COc1ccc2nc(C3C(=O)c4ccccc4C3=O)cc(Cl)c2c1	6.49*
C=CCOC(=O)C1=C(C)NC2=C(C(=O)CC(c3ccccc3)C2)C1c1ccc(O)cc1 (centres undefined)	2.35
CCOc1ccc(C2Nn3c(C)nnc3SC2C(=O)N(CC)CC)cc1 (centres undefined)	0.04
NNC(=O)c1cc2ncc(C(F)(F)F)cc2s1	0.48
CCCC12CN3CC(CCC)(CN(C1)C3c1cc(Br)ccc1O)C2=O (centres undefined)	2.82
COc1cc2c(cc1OC)C(C)N(C(=O)CCC(=O)O)CC2 (centres undefined)	-2.52
COc1ccc(OC)c(C2Oc3c(OC)cccc3C3CC(c4ccccc4O)=NN32)c1 (centres undefined)	0.8
Cn1c(=O)c2c(nc(SCC(=O)NC(C(=O)O)(c3ccccc3)c3ccccc3)n2C)n(C)c1=O	1.27
Cc1nc(N2CCCCC2)c(C#N)c(C)c1[N+](=O)[O-]	4.49*
CCOC(=O)c1sc(SC)c(C#N)c1-c1cccs1	0.08
COc1ccccc1C1NC(=O)c2sc(=S)n(-c3ccccc3)c2N1 (centres undefined)	-0.12
COc1ccc(Oc2c(C(F)(F)F)oc3c(CN4CCCCC4)c(O)ccc3c2=O)cc1	-0.53
COc1ccc(C2Nc3ccccc3NC3=C2C(=O)CC(c2ccccc2)C3)cc1O (centres undefined)	1.47
Cc1onc(-c2c(Cl)cccc2Cl)c1NC(=O)Nc1ccc(N(C)C)c(Cl)c1C#N	0.25
COc1ccc(O)c(C2=NN3C(C2)c2cccc(OC)c2OC3c2ccc(F)cc2)c1 (centres undefined)	1.36
CSCC[C@H](NC(=O)OC(C)(C)C)C(=O)OCc1ccc(CC(=O)O)cc1	3*
Cn1c2ccccc2c2nnc(SCC(=O)Nc3nnc(COc4ccccc4)s3)nc21	-0.34
CC(C)S(=O)(=O)c1csc(NC(=O)Nc2ccccc2Cl)c1	1.7
Cc1cc(C)n(CC(=O)Nc2ccc(Br)cc2)c(=O)n1	-0.05
N#Cc1cn(Cc2ccccc2)nn1	0.4
COc1ccc(OC)c(C2SCCN2S(=O)(=O)c2ccc(-c3ccccc3)cc2)c1 (centres undefined)	-0.18
CC(C)(C)C(=O)Nc1nnc(-c2ccc(Br)cc2)s1	1.28
SMILES	Dicer processing
N#C/C(=N\Nc1ccc(Cl)cc1)C(=O)C1CC1	2.48
O=C1OC(C(=O)Nc2ccccc2Cl)Cc2ccccc21 (centres undefined)	-0.22
Cc1c(CC(=O)NNS(=O)(=O)c2ccccc2C(F)(F)F)sc2ccc(Cl)cc12	0.58
O=C(CSc1ncccc1C(F)(F)F)c1cccc(C(F)(F)F)c1	1.73
O=S(=O)(NCCc1ccccn1)c1ccc2c(c1)OCCCO2	0.54
COc1cc(C(F)(F)F)nc2ccc(C)c(NC(=O)Nc3ccc(OC(F)(F)F)cc3)c12	2.4
COc1ccc(-c2oc3ncn4nc(-c5ccncc5)nc4c3c2-c2ccc(OC)cc2)cc1	0.64
CCCCN1Cc2c(n(CC(=O)c3ccccc3)c3cc(-c4ccccc4)nn3c2=O)C1=O	3.15*
O=S(=O)(CS(=O)(=O)Nc1nc2ccc(Cl)cc2s1)Nc1nc2ccc(Cl)cc2s1	0.06
COc1ccc(C(Nc2cccc(C)n2)c2ccc3cccnc3c2O)cc1 (centres undefined)	9.1*
CCOc1nc(-c2cccc(OC)c2)ccc1-c1noc(-c2ccncc2)n1	1.14
COc1ccc(NC(=O)Nc2cccc(Cl)c2Cl)c(OC)n1	-0.73
CSC(=NC(=O)c1c(Cl)cccc1Cl)SC	-1.84
CCCCc1nc(SCC(=O)Nc2nc3c(s2)CCCC3)n[nH]1	0.87
COc1ccc(C2CC(c3ccco3)n3nc(N)nc3N2)cc1 (centres undefined)	0.71
CN(/N=C/Cc1nnnn1-c1ccc(Cl)cc1)c1ccccc1	-1.15
CN(C)/C=N/c1nnc(Sc2nc3cc(Cl)ccc3s2)s1	-3.19
Cc1ccc(-c2nc(-c3ccccc3)no2)cc1	0.12
CC1CC(=O)C2=C(C1)Nc1nc(C(F)(F)F)nn1C2c1ccccc1 (centres undefined)	5.2*
CCc1oc(C(=O)O)cc1CN(CC)CC	1.6
O=C(CSc1nc2ccccc2nc1N1CCOCC1)N1CCN(c2ccccc2)CC1	2.78
O=C(O)CCCN1Cc2ccccc2C1	1.3
Cc1cccc2[nH]c(SCc3cc4c(cc3Cl)OCO4)nc12	0.52
S=C(Nc1ccccc1Cl)N1CCCc2ccccc21	3.76*
Cn1c2c(c(=O)[nH]c1=O)C(c1ccc(F)cc1)C1=C(N2)c2ccccc2C1=O (centres undefined)	-0.29
SMILES	Dicer processing
COc1ccc(/C=C/c2nn3c(-c4ccccc4Cl)nnc3s2)cc1	2.26
Cc1ccc(C(=O)COC(=O)c2cccc(N3C(=O)c4c(C)nc5ccccc5c4C3=O)c2)cc1	0.43
COC(=O)c1sc(NC(=O)CSc2nnc3cc(C)c4ccccc4n23)c(C(=O)OC)c1C	-0.63
NC(=S)N/N=C/Cc1nnnn1-c1ccc(-c2ccccc2)cc1	3.21*
CCCN1C(=O)C2(/C(=C(/O)c3ccccc3)C(=O)C(=O)N2CCN2CCOCC2)c2ccccc21 (centres undefined)	4.67*
O=C1CC(c2ccco2)CC2=C1C(c1ccccc1)n1nc(C(F)(F)F)nc1N2 (centres undefined)	0.25
COc1cc(C(Nc2cc(C)ccn2)c2ccc3cccnc3c2O)ccc1O (centres undefined)	11.1*
COc1cc(/C=N/Nc2nc3c(c(=O)n(Cc4ccccc4)c(=O)n3C)n2C)ccc1O	-0.04
Cc1ccc(C(c2ccc(C)o2)c2ccccc2O)o1	5.26*
CC(C)OC(=O)c1ccc(COC(=O)CCc2nc3ccccc3[nH]c2=O)cc1	3.37*
CC1CCc2c(sc(NC(=O)c3ccco3)c2C(=O)O)C1 (centres undefined)	1.51
COc1ccccc1-c1nc2ccc(Cl)cc2c(=O)o1	-1.78
Cc1ccc(S/C(=C\N(C)C)C(=O)c2ccc(Cl)cc2)cc1	-0.64
COc1cccc2c1OC(c1ccncc1)N1N=C(c3cc(Cl)ccc3O)CC21 (centres undefined)	2.2
COc1ccc(S(=O)(=O)N2CCSC2c2ccccc2)cc1 (centres undefined)	2.13
CC1=CC(C)(C)N(C(=O)NC2CCCCC2)c2cc(C)ccc21	-0.28
O=C(Nc1ccccc1C(=O)NCC1CC1)Nc1c(Cl)cc(Cl)cc1Cl	2.29
Cc1cnc(NC(=O)c2ccc3c(c2)OCO3)s1	1.64
CCCCc1c(C)c(C#N)c2nc3ccccc3n2c1-n1ccnc1C	8.35*
O=C1c2cccc3cccc(c23)C(=O)N1c1ccccc1O	-0.02
COc1ccc(C2/C(=C(\O)c3ccc(F)cc3)C(=O)C(=O)N2c2nnc(C)s2)cc1OC (centres undefined)	1.7
CC(=O)OC[C@H](OC(C)=O)[C@H](OC(C)=O)[C@@H](O)[C@H]1SC[C@@H](C(=O)N(C)C)N1C(C)=O	-1.49
